Results as given in PubChem BioAssay AID1159580 (chemical genetic matrix, 2015).
Among all 5,500 compounds or so, about 2,000 (36%) were called active. About 18% were inconclusive and are not listed. Rule as the data show it: active = normalized growth mostly below about 0.91 (no sharp cut-off); inconclusive = no clear call, values can overlap the other calls; inactive = mostly above about 0.92. This is one part of the list.

Experiment: chemical genetic growth profiling, strain panel (AID 1159580);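 also: tested at 20 µM; growth read once vehicle control cultures reached saturation at 30 °C; 1 = growth at the plate median or of vehicle wells; lower values mean less growth of the strain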
Details: S. cerevisiae deletion strains, growth OD

Measured: normalized growth

Oc1ccc([C@H]2Oc3cc(O)cc(O)c3C[C@H]2O)cc1
inactive: locus YAL021C, strain ccr4, stronger effect = lower value 0.995 | locus YAL026C, strain drs2, stronger effect = lower value 0.991 | locus YAL030W, strain snc1, stronger effect = lower value 0.988 | locus YBL061C, strain skt5, stronger effect = lower value 0.98 | locus YBR009C, strain hhf1, stronger effect = lower value 1.02 | locus YBR023C, strain chs3, stronger effect = lower value 0.99 | locus YBR171W, strain sec66, stronger effect = lower value 0.969 | locus YBR231C, strain swc5, stronger effect = lower value 0.94 | locus YBR279W, strain paf1, stronger effect = lower value 0.999 | locus YCL011C, strain gbp2, stronger effect = lower value 1.01 | locus YCL016C, strain dcc1, stronger effect = lower value 1.01 | locus YCL069W, strain vba3, stronger effect = lower value 0.981 | locus YCR088W, strain abp1, stronger effect = lower value 0.987 | locus YDL005C, strain med2, stronger effect = lower value 0.988 | locus YDL040C, strain nat1, stronger effect = lower value 0.983 | locus YDR001C, strain nth1, stronger effect = lower value 0.987 | locus YDR069C, strain doa4, stronger effect = lower value 0.952 | locus YDR137W, strain rgp1, stronger effect = lower value 0.996 | locus YDR159W, strain sac3, stronger effect = lower value 0.939 | locus YDR195W, strain ref2 0.933 | locus YDR297W, strain sur2, stronger effect = lower value 0.984 | locus YDR334W, strain swr1, stronger effect = lower value 0.976 | locus YDR335W, strain msn5, stronger effect = lower value 0.995 | locus YDR392W, strain spt3, stronger effect = lower value 0.929 | locus YEL003W, strain gim4, stronger effect = lower value 0.97 | locus YEL037C, strain rad23, stronger effect = lower value 0.982 | locus YEL061C, strain CIN8 (second series), stronger effect = lower value 0.979 | locus YER015W, strain faa2, stronger effect = lower value 0.998 | locus YER016W, strain bim1, stronger effect = lower value 0.991 | locus YER111C, strain swi4, stronger effect = lower value 0.967 | locus YER155C, strain BEM2 (second series), stronger effect = lower value 0.948 | locus YFR010W, strain ubp6, stronger effect = lower value 0.971 | locus YGL167C, strain pmr1, stronger effect = lower value 0.986 | locus YGL173C, strain kem1, stronger effect = lower value 0.977 | locus YGL227W, strain vid30, stronger effect = lower value 0.987 | locus YGL240W, strain doc1, stronger effect = lower value 0.969 | locus YGL253W, strain hxk2, stronger effect = lower value 0.956 | locus YHR013C, strain ard1, stronger effect = lower value 1.01 | locus YHR027C, strain rpn1, stronger effect = lower value 0.979 | locus YHR030C, strain SLT2, stronger effect = lower value 0.983 | locus YHR079C, strain IRE1, stronger effect = lower value 0.981 | locus YHR142W, strain chs7, stronger effect = lower value 0.993 | locus YJL092W, strain hpr5, stronger effect = lower value 0.983 | locus YJL095W, strain BCK1 (second series), stronger effect = lower value 0.977 | locus YJL095W, strain BCK1, stronger effect = lower value 0.97 | locus YJL115W, strain asf1, stronger effect = lower value 0.976 | locus YJL129C, strain trk1, stronger effect = lower value 0.978 | locus YJL154C, strain vps35, stronger effect = lower value 0.984 | locus YJL164C, strain tpk1, stronger effect = lower value 1 | locus YJL166W, strain qcr8, stronger effect = lower value 0.998 | locus YJR066W, strain TOR1, stronger effect = lower value 0.947 | locus YKL160W, strain elf1, stronger effect = lower value 1.02 | locus YKR026C, strain gcn3, stronger effect = lower value 0.968 | locus YKR091W, strain srl3, stronger effect = lower value 0.992 | locus YLL001W, strain dnm1, stronger effect = lower value 0.956 | locus YLL026W, stronger effect = lower value 0.993 | locus YLL041C, strain sdh2, stronger effect = lower value 0.983 | locus YLR027C, strain aat2, stronger effect = lower value 0.976 | locus YLR113W, strain HOG1, stronger effect = lower value 0.977 | locus YLR221C, strain rsa3, stronger effect = lower value 0.964 | locus YLR258W, strain gsy2, stronger effect = lower value 0.999 | locus YLR262C, strain YPT6 (second series), stronger effect = lower value 1 | locus YLR320W, strain mms22, stronger effect = lower value 0.982 | locus YLR342W, strain FKS1, stronger effect = lower value 0.99 | locus YLR357W, strain rsc2, stronger effect = lower value 0.949 | locus YLR370C, strain arc18, stronger effect = lower value 0.977 | locus YLR384C, strain iki3, stronger effect = lower value 0.991 | locus YML120C, strain ndi1, stronger effect = lower value 1 | locus YMR058W, strain fet3, stronger effect = lower value 0.985 | locus YMR125W, strain sto1, stronger effect = lower value 0.99 | locus YMR129W, stronger effect = lower value 0.989 | locus YMR205C, strain PFK2, stronger effect = lower value 1 | locus YMR231W, strain pep5, stronger effect = lower value 0.976 | locus YNL071W, strain lat1, stronger effect = lower value 1 | locus YNL183C, strain NPR1, stronger effect = lower value 0.956 | locus YNL209W, strain ssb2, stronger effect = lower value 1.01 | locus YNL248C, strain rpa49, stronger effect = lower value 0.956 | locus YNL322C, strain KRE1 (second series), stronger effect = lower value 0.995 | locus YNR049C, strain mso1, stronger effect = lower value 0.987 | locus YOR001W, strain rrp6, stronger effect = lower value 0.947 | locus YOR070C, strain gyp1, stronger effect = lower value 0.99 | locus YOR080W, strain dia2, stronger effect = lower value 0.974 | locus YOR083W, strain WHI5, stronger effect = lower value 1.01 | locus YOR106W, strain vam3, stronger effect = lower value 1.02 | locus YOR231W, strain MKK1, stronger effect = lower value 0.978 | locus YOR265W, strain rbl2, stronger effect = lower value 0.981 | locus YOR270C, strain vph1, stronger effect = lower value 0.958 | locus YOR290C, strain snf2, stronger effect = lower value 1.03 | locus YPL051W, strain arl3, stronger effect = lower value 0.954 | locus YPL078C, strain atp4, stronger effect = lower value 1.01 | locus YPL106C, strain sse1, stronger effect = lower value 0.982 | locus YPL240C, strain hsp82, stronger effect = lower value 0.989 | locus YPL256C, strain CLN2, stronger effect = lower value 0.967
